Results published in PubChem BioAssay (NCATS).
Results filed as inconclusive are left out. Where a call stands in place of a potency, no number is given. Calls of active or inactive are those of the source. The call rests on the fitted dose curve; in most records, active means well fitted curve in the direction sought with a large enough effect; inconclusive means small, poorly fitted or top-dose-only effect, or another doubt; inactive means no such curve, though single readings can be large; an effect the other way counts as inactive or inconclusive.

Biological target: Luciferin 4-monooxygenase (Photinus pyralis) (UniProt P08659)
Assay: Biochemical firefly luciferase enzyme assay for NPC (AID 624030);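 further: purified P. pyralis luciferase at 10 nM with luciferin and ATP substrate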
Details: purified P. pyralis luciferase, luminescence, 5 min; series mostly up to 58.6 µM
In short: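 Counter-screen for direct inhibition of the luciferase enzyme by approved-drug library compounds, run at 10 nM enzyme in 50 mM Tris acetate (final). Luminescence was read within 5 min of enzyme-buffer addition and normalized to PTC124 versus DMSO (0%).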
Further: nearly all actives have a fitted effect of over 70% in size.

Luciferin 4-monooxygenase (Photinus pyralis), sequence (P08659 whole entry, looked up): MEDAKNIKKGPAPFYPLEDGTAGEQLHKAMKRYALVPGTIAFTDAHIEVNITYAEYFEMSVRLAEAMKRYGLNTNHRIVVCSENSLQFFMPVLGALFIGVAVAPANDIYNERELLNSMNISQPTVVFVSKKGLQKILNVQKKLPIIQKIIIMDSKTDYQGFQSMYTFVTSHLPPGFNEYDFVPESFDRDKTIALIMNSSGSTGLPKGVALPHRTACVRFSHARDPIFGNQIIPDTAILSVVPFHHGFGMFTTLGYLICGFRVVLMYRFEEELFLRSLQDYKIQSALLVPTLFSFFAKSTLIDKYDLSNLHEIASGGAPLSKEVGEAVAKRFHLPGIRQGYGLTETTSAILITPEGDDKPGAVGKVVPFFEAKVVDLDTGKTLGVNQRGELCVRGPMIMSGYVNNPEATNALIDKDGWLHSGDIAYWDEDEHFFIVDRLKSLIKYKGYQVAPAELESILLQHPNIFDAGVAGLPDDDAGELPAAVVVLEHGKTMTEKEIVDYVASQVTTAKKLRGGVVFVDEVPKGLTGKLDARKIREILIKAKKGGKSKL

SMILES | Potency
CCN1CCC[C@H]1CNC(=O)c1c(OC)ccc(Br)c1OC | inactive
CCCN1CCCC[C@H]1C(=O)Nc1c(C)cccc1C | inactive
Cc1onc(-c2c(Cl)cccc2Cl)c1C(=O)N[C@@H]1C(=O)N2[C@@H]1SC(C)(C)[C@@H]2C(=O)O | inactive
CO/N=C1\CN(c2nc3c(cc2F)c(=O)c(C(=O)O)cn3C2CC2)CC1CN (configuration not stated) | inactive
COc1cc2c(cc1OC)C(=O)C(CC1CCN(Cc3ccccc3)CC1)C2 (configuration not stated) | inactive
CC(C)N=C(N)/N=C(\N)Nc1ccc(Cl)cc1 | inactive
COc1ccc(CCN2CCC(Nc3nc4ccccc4n3Cc3ccc(F)cc3)CC2)cc1 | inactive
NCCCC[C@H](N[C@@H](CCc1ccccc1)C(=O)O)C(=O)N1CCC[C@H]1C(=O)O | inactive

System: not listed separately
Assay: S16 Schwann cell viability assay (CellTiter-Glo assay) (AID 624031); further: potency means the concentration at half of the fitted maximal effect
Details: S16 rat Schwann cells viability, 24 h; series mostly up to 57.5 µM
In short: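 Counter-screen for cytotoxicity: parental S16 rat Schwann cells lacking the PMP22 reporters, treated 24 h with compound, viability from cellular ATP by CellTiter-Glo luminescence, normalized to DMSO (0%) and no-cell wells.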

SMILES | Potency
CCCOC(C(=O)OC1CCN(C)CC1)(c1ccccc1)c1ccccc1 | inactive
CC(C)(C)CC(C)(C)c1ccc(OCCOCC[N+](C)(C)Cc2ccccc2)cc1 | 32.2 µM (active)
CCN(CCCc1ccccc1)CCCc1ccccc1 | inactive
Oc1ccc(Cl)cc1Sc1cc(Cl)ccc1O | inactive
COC(=O)[C@H]1[C@H]2C[C@H]3c4[nH]c5ccccc5c4CCN3C[C@H]2CC[C@@H]1O | inactive
COc1cc2c(cc1OC)C(C(C(=O)N(CCc1ccc(OC)c(OC)c1OC)CCc1ccc(OC)c(OC)c1OC)c1ccccc1)=NCC2 (configuration not stated) | inactive
CCCCCCC[N+](CC)(CC)CCCCc1ccc(Cl)cc1 | inactive
Cc1ccc(C(=O)C(C)CN2CCCCC2)cc1 (configuration not stated) | inactive
CN(C(=O)CN(CCO)CC(=O)N(C)C(C)(C)Cc1ccccc1)C(C)(C)Cc1ccccc1 | inactive
